The list is not random: actives were taken first. Their share in the collection is about 1.2%.
Pin1 inhibitor = human Pin1 inhibition. hit rate 0.009% among 390,000. AID 504891. Pin1 FP peptide displacement, HiFluor488, 10 min. Potency, µM (titrated, usually from 115 µM), most hits filed as inhibitors; active means well fitted inhibition curve with a large enough effect in the polarisation, with a control signal flat, not every such curve was filed as active; inconclusive means small, poorly fitted or top-dose-only effect, or effect the other way, or a change in a side signal; inactive means no such curve, though single readings can be large or run the other way; the % refers to the polarisation
hERG WT inh = blocks the wildtype human KCNH2 potassium channel | Q12809 | U2OS, BacMam KCNH2, thallium flux FluxOr; stronger effect = lower value | activity change, % at 1.84 µM | hit rate 0.37% among 340,000 | AID 720551;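 active means maximum activity change below -70%; inconclusive means maximum activity change between -70% and -50%; inactive means maximum activity change above -50%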
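U2OS cells were transduced with wild-type KCNH2 virus (2.03 x 10^8 / mL) for 4 h at room temperature, then cultured overnight at 37 C. Thallium flux was read with FluxOr dye. Rate constants were normalized to DMSO controls.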
KCNH2 3.1 block = inhibitors of human KCNH2 3.1 potassium channel isoform; U2OS KCNH2 3.1, thallium flux FluxOr; stronger effect = lower value; activity change, % (tested at about 1.8 µM); hit rate 0.95% among 340,000; AID 720553;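 active means maximum activity change below -70%; inconclusive means maximum activity change from -70% to -50%; inactive means maximum activity change above -50%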;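 further: thallium influx rate constant from kinetic fluorescence after stimulation buffer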
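Measured as rate of thallium-driven FluxOr signal in transduced U2OS cells carrying the 3.1 channel, read kinetically for 2 min upon stimulation; values are rate constants scaled to DMSO control wells.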
Tb PGK inh = inhibitors of T. brucei phosphoglycerate kinase | PGK/GAPDH coupled, Kinase-Glo luminescence, 60 min | Potency, µM (titrated, usually from 57.5 µM), usual class: inhibitors | hit rate 0.043% among 380,000 | AID 602233; further: nearly all actives have a fitted effect of over 60% in size
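Recombinant glycosomal PGK reaction used 1,3-bisphosphoglycerate generated in-well by GAPDH (100nM final) in 100mM TEA pH 7.6, 5mM MgCl2, 0.01% Tween-20. After 60 minutes at room temperature, ATP was read by Kinase-Glo Plus luminescence end-point.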
RGS4 inhibitor = inhibitors of human regulator of G protein signaling 4; hit rate 0.039% among 390,000; AID 504845; Transcreener GDP fluorescence polarization, RGS4-accelerated GTP hydrolysis; Potency, µM (doses to about 114 µM), usual class: inhibitors; P49798; further: nearly all actives have a fitted effect of over 75% in size
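MLSMR compounds (23 nl, pin-transferred) preincubated 10 min at room temperature with a 500nM (2x) first reagent, then RGS4 at 900nM (2x) plus Transcreener GDP mix added; fluorescence polarization (620/688 nm) read before and after 90 min at 30 °C.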
KAT2A inh = inhibitors of human GCN5L2 histone acetyltransferase; Q92830; GCN5L2 HAT assay, ThioGlo1 CoA-SH fluorescence; Potency, µM (titrated, usually from 58.9 µM), actives largely listed as inhibitors; hit rate 0.21% among 390,000
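Fluorescence readout, Ex340nm/Em540nm: ThioGlo1 (50uM final) reacts with free CoA thiol released as 20nM GCN5L2 acetylates H3(1-25) peptide (75uM) using acetyl-CoA (70uM). Compound and enzyme sat 15 min beforehand; 20 min room-temperature reaction.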
Numbers stand for hits; n = inactive; u = inconclusive; x = no result shown; ! = not confirmed by another sample. Unless noted, the call rests on the fitted dose curve; in most records, active means well fitted curve in the direction sought with a large enough effect; inconclusive means small, poorly fitted or top-dose-only effect, or another doubt; inactive means no such curve, though single readings can be large; an effect the other way counts as inactive or inconclusive.

SMILES | Pin1 inhibitor | hERG WT inh | KCNH2 3.1 block | Tb PGK inh | RGS4 inhibitor | KAT2A inh
CCCCn1nc2cc(C(=O)NC3CCc4ccccc43)ccc2c1OCC (configuration not stated) | u | n | n | n | n | u
COc1cccc(NC(=O)c2sc3nc(C)c(C(=O)Nc4ccc(C)cc4C)c(-c4cccs4)c3c2N)c1 | u | x | x | n | n | 17.8µM
CCCCCc1cc(=O)oc2c(C(CCN3CCCCC3)c3ccc4c(c3)OCO4)c(OC)cc(OC)c12 (configuration not stated) | u | -79.7 | n | n | n | n
COc1ccccc1CNc1cc(-c2ccoc2)ncn1 | x | x | x | x | x | n
Cc1cccc(N2CCN(CC(O)COCc3cccs3)CC2)c1C (configuration not stated) | n | -80 | -98 | n | n | n
O=S(=O)(Nc1cccc2c1CCCC2)c1ccc(Cl)cc1 | n | n | -71 | n | n | n
O=C(c1csnn1)N1CCC[C@@]2(CCN(Cc3ccccc3)C2)C1 | x | x | x | x | x | n
COc1ccc(C(=O)N(Cc2ccccc2)Cc2ccccc2)c(O)c1 | n | x | x | x | x | x
O=C(O)c1ccc2noc(-c3ccccc3)c2c1 | n | n | n | n | n | n
CCOc1ccc(CNC(=O)c2ccccc2NC(=O)c2nsc3ccccc23)cc1 | n | x | x | n | n | n
COc1ccc(/C=C2\CCC(C3CCCC3)C2=O)cc1Cn1cccn1 (configuration not stated) | n | n | n | n | n | n
CCN(CC)c1nc(C=Cc2ccc(N(C)C)cc2)c2nccnc2n1 | x | -106.9 | -99.5 | n | x | x
COc1ccc(C2Nc3ccccc3C(=O)N2CCO)cc1COc1ccc(NC(C)=O)cc1 (configuration not stated) | n | x | x | x | x | x
CCOC(=O)C1(Cc2cccc(OC)c2)CCN(Cc2ccc(C)s2)CC1 | n | u | -76 | n | n | n
OC(CCCN1CCCCC1)(c1ccccc1)c1ccc(C(F)(F)F)cc1 (configuration not stated) | n | n | -73 | n | n | x
CC[C@@]12CCCN3CCc4c(n(c5ccccc45)[C@](O)(C(=O)OC)C1)[C@H]32 | x | x | x | x | x | 13µM!
O=C(Nc1ccn(Cc2ccccc2)n1)c1ccc2c(c1)OCO2 | n | n | -81 | n | n | n
CCc1nn(CC(=O)NC2CC2)c(=O)c2cc3c(OC)cccc3n12 | n | x | x | n | n | n
Cc1ccccc1-c1nc(CN2CCC(C(=O)NCCc3ccccc3)CC2)c(C)o1 | n | x | x | n | n | n
CCOC(=O)C1(Cc2cccc(OC)c2)CCN(Cc2cccn2-c2nccs2)CC1 | n | -83 | -101 | n | n | n
Cc1ccc(N=Cc2cc(Cl)cc(Cl)c2O)nc1 | u | -333.3 | n | n | n | n
CC(/C=C/c1ccco1)=N\NC(=O)CNc1cccc(C)c1 | n | n | -79.8 | n | n | n
O=C(/C=C/c1ccc(F)cc1)NNC(=O)CCN1CCN(Cc2ccccc2)CC1 | n | n | -105 | n | n | n
Cc1ccc(C(=O)N/C(=C\c2cccs2)C(=O)N2CCCCCC2)cc1 | n | n | n | n | n | n
COC(=O)C1CCN(C(c2ccccc2)c2sc3nc(-c4ccco4)nn3c2O)CC1 (configuration not stated) | n | x | x | n | n | n
COc1ccc(Nc2nc3ccccc3c3nnc(C)n23)cc1Cl | n | x | x | n | n | n
Cc1cccc(NC(=O)N2CC(=O)Nc3sc4c(c3C2c2ccccc2)CCCC4)c1C (configuration not stated) | n | x | x | n | n | n
COc1ccc(NC(=O)CN2CCN(Cc3ccccc3)CC2)cc1 | n | n | n | n | n | n
Cc1nc(SCc2ccc(O)c([N+](=O)[O-])c2)c([N+](=O)[O-])[nH]1 | n | n | n | n | u | 14µM

Assay outcomes as filed in PubChem BioAssay.
